Results as given in PubChem BioAssay (Tox21).
Values joined by “and” are separate entries in the source; they are usually repeats but may differ in a detail not shown here. Equal entries are not always repeated. Values without a mark were called inactive. Results filed as inconclusive are left out. Active and inactive are the calls of the source. Unless noted, calls come from the whole dose curve; as a rule, active = well fitted curve in the direction sought with a large enough effect in the repeat runs; inconclusive = weak or mixed curves; inactive = no such curve, though single readings can be large; an effect the other way counts as inactive or inconclusive.

Key:
[1] = qHTS assay to identify small molecule agonists of H2AX - cell viability counter screen (AID 1224847; calls by dose curve; note: nearly all actives have a fitted effect of over 30% in size; note: potency is the fitted concentration of half-maximal effect)
Procedure, shortened: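 Cells plated first: CHO-K1, 1000 per well in 10% FBS medium, incubated overnight at 37C. Then 15-point compound titration added (final DMSO 0.76%) for 3 hr. Finally CellTiter-Glo added and luminescence read.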

[2] = qHTS RealTime-Glo MT Cell Viability Assay in HepG2 cells - 24 hour (AID 1224867); note: nearly all actives have a fitted effect of over 50% in size; note: potency is the fitted concentration of half-maximal effect
Procedure, shortened: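 HepG2 cells (600/well) were dispensed with RealTime-Glo reagents, incubated 5 h at 37 °C, then treated with compounds in DMSO for up to 40 h. Nonlytic NanoLuc luminescence reflecting viable cells was read at each stated time point.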

[3] = A CellTox Green Cytotoxicity Assay to monitor cytotoxicity in HEK293 cells - 0 hour (AID 1224869); note: nearly all actives have a fitted effect of over 50% in size; note: potency is the fitted concentration of half-maximal effect
Procedure, shortened: (§1)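 Dead-cell fluorescence measured kinetically: asymmetric cyanine dye, HEK293, 600 cells/well, 5 h settle, 23 nL cpd/DMSO, 37 C, reads 0–40 h every 8 h.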

[4] = qHTS RealTime-Glo MT Cell Viability Assay in HepG2 cells - 40 hour (AID 1224870); note: nearly all actives have a fitted effect of over 50% in size; note: potency is the fitted concentration of half-maximal effect
Procedure, shortened: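 Real-time viability: cells seeded at 600 per well together with NanoLuc and cell-permeant prosubstrate, compounds added after 5 h incubation. Luminescence tracked at 0, 8, 16, 24, 32 and 40 h of exposure.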

[5] = A CellTox Green Cytotoxicity Assay to monitor cytotoxicity in HEK293 cells - 40 hour (AID 1224871); note: nearly all actives have a fitted effect of over 45% in size; note: potency is the fitted concentration of half-maximal effect
Procedure, shortened: as §1

[6] = qHTS assay to identify small molecule antagonists of the estrogen related receptor (ERR) signaling pathway from Tox21 library (AID 1224848); note: nearly all actives have a fitted effect of over 50% in size; note: potency is the fitted concentration of half-maximal effect
Procedure, shortened: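 ERR cell line, 2,000 cells/well. 6 h settle, then compound (DMSO) added; 18 h at 37 C; ONE-Glo luminescence after 30 min RT.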

[7] = qHTS assay to identify small molecule agonists of the estrogen related receptor (ERR) signaling pathway from Tox21 library (AID 1224849; calls by dose curve; note: nearly all actives have a fitted effect of over 15% in size); details: ERR reporter cell line, ONE-Glo luciferase, 18 h; at 92.4 µM (top of the series) unless noted
Procedure, shortened: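 Quantitative HTS in agonist format: NTP ERR cell line, compounds transferred in DMSO after 6 h plating, 18 h incubation at 37 C, ONE-Glo luminescence endpoint.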

[8] = qHTS RealTime-Glo MT Cell Viability Assay in HEK293 cells - 32 hour (AID 1224868); note: nearly all actives have a fitted effect of over 50% in size; note: potency is the fitted concentration of half-maximal effect
Procedure, shortened: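 HEK293 cells seeded with NanoLuc/prosubstrate reagent, rested 5 h at 37 C, then dosed and kept at 37 C up to 40 h. Nonlytic real-time luminescence from viable cells read at 0, 8, 16, 24, 32 and 40 h.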
% is set by controls: 0 for no effect and ±100 for the full control effect.

| Structure (SMILES) | Potency [1] | Potency [2] | Potency [3] | Potency [4] | Potency [5] | Potency [6] | activity change, positive = activation [7] | Potency [8] |
| --- | --- | --- | --- | --- | --- | --- | --- | --- |
| CN1[C@@H]2CC[C@@H]1CC(OC(=O)C(CO)c1ccccc1)C2 (some centres undefined) | inactive | inactive | inactive | inactive | inactive |  |  |  |
| O=C1OC(OC(=O)c2cccnc2Nc2cccc(C(F)(F)F)c2)c2ccccc21 (centres undefined) | inactive | inactive | inactive | inactive | inactive | inactive | -0.557% [at 42.5 µM] | inactive |
| CCCCCCCC/C=C\CCCCCCCC(=O)N(C)CC(=O)O | 101 µM (active) | inactive | inactive | inactive | 34.7 µM (active) |  | -30% |  |
| CO[C@H]1C=CO[C@@]2(C)Oc3c(C)c(O)c4c(O)c(cc(O)c4c3C2=O)NC(=O)/C(C)=C\C=C/[C@H](C)[C@H](O)[C@@H](C)[C@@H](O)[C@@H](C)[C@H](OC(C)=O)[C@@H]1C | inactive | inactive | inactive |  | inactive |  | -31.9% | inactive |
| Cc1cc(Nc2ccc(O)cc2)ccc1N | 89.4 µM (active) | 48.8 µM (active) | inactive |  | 24.4 µM (active) | 19.2 µM (active) | -47.7% | 19.4 µM (active) |
| CCCCCCCCCCCCN(CCO)CCO | 100 µM (active) | 48.8 µM (active) | inactive | 38.7 µM (active) | 54.7 µM (active) | 60.9 µM (active) | -79.7% | 43.5 µM (active) |
| CC(C)(c1cc(Br)c(OCCO)c(Br)c1)c1cc(Br)c(OCCO)c(Br)c1 | 87.8 µM (active) |  | inactive |  |  | 11.9 µM (active) | -67.7% | 13.5 µM (active) |
| O=C1c2c(O)ccc([N+](=O)[O-])c2C(=O)c2c([N+](=O)[O-])ccc(O)c21 | 50 µM (active) | 38.5 µM (active) | inactive |  | inactive | 15.2 µM (active) | -80% | 24.3 µM (active) |
| C/C=C/C(=O)Oc1c(CCCCCC(C)C)cc([N+](=O)[O-])cc1[N+](=O)[O-] | 50.5 µM (active) | 21.9 µM (active) | inactive | 43.6 µM (active) | 38.9 µM (active) | 6.11 µM (active) | -62.8% | 15.5 µM (active) |
| c1ccc(Nc2cccc3ccccc23)cc1 | 115 µM (active) and 113 µM (active) | inactive | inactive |  | inactive | inactive | -11.6% (active) | inactive |
| O=C1C=CC(=O)N1c1ccccc1 | 45 µM (active) | 13.8 µM (active) | inactive |  | 11 µM (active) | 54.5 µM (active) | -78.1% | 11 µM (active) |
| C/C=C/C=N/NC(=O)c1ccncc1 | inactive | inactive |  | inactive |  |  |  |  |
| O=C1c2c(O)ccc(O)c2C(=O)c2c(NCCNCCO)ccc(NCCNCCO)c21 |  | 9.52 µM (active) | inactive | 7.56 µM (active) | inactive | 0.75 µM (active) | -59.3% [at 42.5 µM] | 0.0239 µM (active) |
| Cc1c(-c2ccc(O)cc2)n(Cc2ccc(OCCN3CCCCCC3)cc2)c2ccc(O)cc12 |  | 15.1 µM (active) | inactive |  | 16.9 µM (active) |  |  | 3.01 µM (active) |
| Nc1ccc2cc3ccc(N)cc3nc2c1 |  |  | 38.9 µM (active) and 21.3 µM (active) | 9.52 µM (active) | 43.6 µM (active) and 21.3 µM (active) |  |  | 871 nM (active) and 2.13 µM (active) |
| Clc1ccc(C(Cn2ccnc2)OCc2c(Cl)cccc2Cl)c(Cl)c1 (centres undefined) |  |  | inactive |  |  | 26.6 µM (active) | -58.8% [at 42.5 µM] | 16.9 µM (active) |
| CCC(C)(C)c1cc(O)c(C(C)(C)CC)cc1O |  |  | inactive |  |  | 68.6 µM (active) | -67.5% | 30.9 µM (active) |
| CN(C)c1ccc(N=NS(=O)(=O)O)cc1 | 40.1 µM (active) | inactive | inactive | inactive | inactive |  |  |  |
| CSc1c(Cl)c(Cl)c(Cl)c(Cl)c1Cl | inactive | inactive | inactive | inactive | 48.7 µM (active) |  |  |  |
| CC(=O)OC(OC(C)=O)c1ccc([N+](=O)[O-])o1 |  |  | inactive |  | 49.8 µM (active) |  | -81.4% | 44.4 µM (active) |
| C[C@@]12C(=O)OC(=O)[C@]1(C)C1CCC2O1 |  | 4.77 µM (active) | inactive | 1.69 µM (active) | inactive |  |  | 6.01 µM (active) |
